ChEMBL document CHEMBL1201862, “PubChem BioAssay data set” (2004)
Hit rate of the full screen: of about 400,000 compounds, about 2,100 (0.53%) were called active. Inconclusive results (about 14%) are left out. The sample holds actives, similar compounds and a random draw of the others, so the mix is not that of the screen. How the calls were made is not given here.

These molecules were tested against Ataxin-2 (Homo sapiens) (UniProt Q99700) (assay: qHTS for Inhibitors of ATXN expression.).
Type: functional

Chain of Ataxin-2 (Homo sapiens) (Q99700 whole entry): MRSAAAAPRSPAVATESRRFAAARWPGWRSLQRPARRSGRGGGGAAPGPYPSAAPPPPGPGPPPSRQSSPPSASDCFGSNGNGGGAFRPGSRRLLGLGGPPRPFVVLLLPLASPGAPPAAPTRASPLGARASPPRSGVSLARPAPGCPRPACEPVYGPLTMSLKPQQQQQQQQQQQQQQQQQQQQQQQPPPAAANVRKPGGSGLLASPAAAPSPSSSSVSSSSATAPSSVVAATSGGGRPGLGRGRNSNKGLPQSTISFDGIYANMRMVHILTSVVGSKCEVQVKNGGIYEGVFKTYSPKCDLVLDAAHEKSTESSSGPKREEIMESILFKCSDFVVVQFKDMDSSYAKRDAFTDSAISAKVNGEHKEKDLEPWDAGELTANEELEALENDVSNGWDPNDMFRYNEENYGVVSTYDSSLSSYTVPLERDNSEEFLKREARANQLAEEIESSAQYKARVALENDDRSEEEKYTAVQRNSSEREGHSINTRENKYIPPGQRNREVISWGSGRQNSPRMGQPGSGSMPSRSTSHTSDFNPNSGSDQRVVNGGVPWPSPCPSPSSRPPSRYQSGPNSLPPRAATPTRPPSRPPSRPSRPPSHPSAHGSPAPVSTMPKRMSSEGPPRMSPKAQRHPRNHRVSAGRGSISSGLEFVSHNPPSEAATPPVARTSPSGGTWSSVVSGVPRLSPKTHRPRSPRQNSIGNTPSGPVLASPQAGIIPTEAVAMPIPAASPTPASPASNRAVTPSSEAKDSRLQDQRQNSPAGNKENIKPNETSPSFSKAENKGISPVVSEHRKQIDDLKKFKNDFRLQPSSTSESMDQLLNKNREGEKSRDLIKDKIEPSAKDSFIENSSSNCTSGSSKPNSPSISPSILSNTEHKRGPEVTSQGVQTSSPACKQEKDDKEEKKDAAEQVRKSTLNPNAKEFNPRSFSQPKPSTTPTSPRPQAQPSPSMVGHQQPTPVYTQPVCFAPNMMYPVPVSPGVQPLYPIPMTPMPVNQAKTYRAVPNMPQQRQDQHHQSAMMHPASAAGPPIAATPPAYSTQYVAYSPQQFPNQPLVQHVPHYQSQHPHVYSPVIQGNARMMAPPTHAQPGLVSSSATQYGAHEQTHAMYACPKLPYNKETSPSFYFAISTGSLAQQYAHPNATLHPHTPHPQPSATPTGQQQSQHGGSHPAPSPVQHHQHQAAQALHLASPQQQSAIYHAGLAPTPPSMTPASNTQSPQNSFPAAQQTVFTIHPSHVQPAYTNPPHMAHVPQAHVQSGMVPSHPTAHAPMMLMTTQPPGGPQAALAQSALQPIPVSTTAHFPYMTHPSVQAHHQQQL

**Q.** Which Potency does the source give for `CCC(C)NC(=O)c1oc2ccc(S(=O)(=O)N3CCC4(CC3)OCCO4)cc2c1C` (configuration not stated) here?
**A.** Its Potency is “inactive”.

**Q.** `COc1ccccc1NC(=O)c1sc2nc(C)c(C(=O)Nc3ccc(Cl)cc3)c(-c3ccc(Br)cc3)c2c1N` was tested. Which Potency did it give?
**A.** The Potency was “inactive”.

**Q.** With `Cc1ccccc1-c1nnn(CC(=O)Nc2ccc3c(c2)OCO3)n1` as the molecule, how does the Potency read?
**A.** The Potency was “inactive”.

**Q.** For `CC1CCC(NC(=O)CN2C(=O)C3CC=CCC3C2=O)CC1` (configuration not stated), which Potency is on record?
**A.** Its Potency is “inactive”.

**Q.** `CCOc1cccc(/C=N/NC(=O)c2cc(-c3cccn3C)[nH]n2)c1O` was tested. Which Potency did it give?
**A.** Its Potency is “inactive”.

**Q.** `COCc1cc(C)nc(SCC(=O)Nc2nc(C)cs2)c1C#N` was tested. Which Potency did it give?
**A.** The Potency was “inactive”.

**Q.** For `Clc1ccc2[nH]c3c(c2c1)CNCC3`, which Potency is on record?
**A.** The Potency was “inactive”.

**Q.** With `Cc1cc(OCC(=O)OCC(=O)NCC2CCCO2)ccc1Cl` (configuration not stated) as the molecule, how does the Potency read?
**A.** Its Potency is “inactive”.

**Q.** How did the Potency turn out when `COc1ccc(C(=O)/C=C/C(=O)N(Cc2ccccc2OC)C(C(=O)NC2CCCCC2)c2ccncc2)c(O)c1` (configuration not stated) was run?
**A.** The Potency was 26.7 µM (active).

**Q.** With `C=CCc1cc(Cl)ccc1OCCCNC(C)C` as the molecule, how does the Potency read?
**A.** The Potency was “inactive”.

**Q.** With `c1cc2c(cc1C1CCCCC1)c1c3n2CCCNC3CCC1` (configuration not stated) as the molecule, how does the Potency read?
**A.** The Potency was 39.8 µM (active).

**Q.** How did the Potency turn out when `CCc1ccc(/C=C2\Oc3c(ccc(O)c3CN3CCN(CCO)CC3)C2=O)cc1` was run?
**A.** Its Potency is “inactive”.

**Q.** For `CC(=O)Nc1ccc2nc3ccccc3nc2c1`, which Potency is on record?
**A.** Its Potency is “inactive”.

**Q.** For `Cc1cc2[nH]c3c(c[n+](C)c4ccccc34)c2cc1C`, which Potency is on record?
**A.** Its Potency is 31.6 µM (active).

**Q.** `CCN(CC)C(=O)C1=C(C)N(Cc2ccc(C(C)(C)C)cc2)C(=O)C(CC(=O)NCc2cccc3ccccc23)C1` (configuration not stated) was tested. Which Potency did it give?
**A.** Its Potency is 25.1 µM (active).

**Q.** How did the Potency turn out when `CCCCN(CCCC)CC(O)Cn1cc(/C=C/C(=O)c2ccccc2)c2ccccc21` (configuration not stated) was run?
**A.** Its Potency is “inactive”.

**Q.** Which Potency does the source give for `COc1ccccc1CCN1COc2c(cc3c(C)c(C)c(=O)oc3c2C)C1` here?
**A.** The Potency was “inactive”.

**Q.** Which Potency does the source give for `CN(C)c1ccc(/C=N/CCc2ccc(S(N)(=O)=O)cc2)cc1` here?
**A.** The Potency was “inactive”.

**Q.** `COC(=O)C1=CN(C2CC2)C=C(C(=O)OC)C1c1ccc(C(=O)OC)cc1` was tested. Which Potency did it give?
**A.** The Potency was “inactive”.

**Q.** For `CCc1cc(=O)oc2c(C)c3c(cc12)CN(CCc1ccccc1OC)CO3`, which Potency is on record?
**A.** The Potency was “inactive”.

**Q.** With `Cc1ccc(S(=O)(=O)N2CCN(C(=O)c3ccccn3)CC2)cc1` as the molecule, how does the Potency read?
**A.** The Potency was “inactive”.

**Q.** With `CC(=O)c1ccc(-c2cnc3c(NC=O)cc(-c4ccccc4Oc4ccccc4)cn23)cc1` as the molecule, how does the Potency read?
**A.** Its Potency is “inactive”.

**Q.** How did the Potency turn out when `COCCNC(=O)c1c(N)n(CCCn2ccnc2)c2nc3ccccc3nc12` was run?
**A.** Its Potency is “inactive”.

**Q.** How did the Potency turn out when `c1ccc(-c2c(-c3ccccc3)n(Cc3ccco3)c3ncnc(NCCCn4ccnc4)c23)cc1` was run?
**A.** The Potency was 25.1 µM (active).

**Q.** `C(=N\Nc1ncnc2ccccc12)/c1ccccc1` was tested. Which Potency did it give?
**A.** The Potency was “inactive”.

**Q.** For `COc1ccc(/C=N/Nc2ncnc3sc(C)c(C)c23)cc1`, which Potency is on record?
**A.** Its Potency is “inactive”.

**Q.** For `Cc1ccc(CNc2nc(NCC3CC3)nc3ccsc23)c(C)c1`, which Potency is on record?
**A.** The Potency was 39.8 µM (active).

**Q.** For `Cc1ccc(Cn2c(CN3CCC(C(=O)NCc4cccnc4)CC3)cc3ccccc32)cc1`, which Potency is on record?
**A.** The Potency was 35.5 µM (active).

**Q.** With `COc1ccc(-c2nc(C#N)c(N3CCCCC3)o2)cc1` as the molecule, how does the Potency read?
**A.** The Potency was “inactive”.

**Q.** Which Potency does the source give for `Cc1ccc(-n2c(N)c(C(=O)Nc3c(C)n(C)n(-c4ccccc4)c3=O)c3nc4ccccc4nc32)cc1` here?
**A.** The Potency was 21.2 µM (active).

**Q.** `Cc1cc(N=Nc2ccc(C)c(N=Nc3cc(C)c(N)cc3N)c2)c(N)cc1N` was tested. Which Potency did it give?
**A.** Its Potency is 39.8 µM (active).

**Q.** With `CCOc1cc(/C=C2\CN(C)C/C(=C\c3ccc(O)c(OCC)c3)C2=O)ccc1O` as the molecule, how does the Potency read?
**A.** Its Potency is 15.8 µM (active).

**Q.** How did the Potency turn out when `CC(C)C1OC2(C)OC(=N)C1(C#N)C(C#N)(C#N)C2c1ccccc1` (configuration not stated) was run?
**A.** Its Potency is “inactive”.

**Q.** For `Cc1ccc(SC2=C(Sc3ccc(C)cc3)C(=O)c3ccccc3C2=O)cc1`, which Potency is on record?
**A.** The Potency was “inactive”.

**Q.** With `O=C(c1ccccc1)C(CCC(CN1CCOCC1)C(=O)c1ccccc1)CN1CCOCC1` (configuration not stated) as the molecule, how does the Potency read?
**A.** The Potency was 14.1 µM (active).

**Q.** `CC(C)(C)c1ccc(OCC(=O)Nc2ccc3c4c(cccc24)C(=O)NC3=O)cc1` was tested. Which Potency did it give?
**A.** The Potency was “inactive”.

**Q.** How did the Potency turn out when `Cc1cc(NC(=O)Nc2ccc(OCc3ccccc3)cc2)n(C)n1` was run?
**A.** Its Potency is “inactive”.

**Q.** Which Potency does the source give for `CS(=O)(=O)c1ccc(C(=O)NCCN2C(=O)S/C(=C\c3cccnc3)C2=O)cc1[N+](=O)[O-]` here?
**A.** Its Potency is 11.2 µM (active).

**Q.** For `O=[N+]([O-])c1ccc(Nc2ccccc2F)nc1`, which Potency is on record?
**A.** Its Potency is “inactive”.

**Q.** How did the Potency turn out when `O=S(=O)(Nc1cccc(Cl)c1)c1ccc2[nH]c3c(c2c1)CCCCCC3` was run?
**A.** Its Potency is 31.6 µM (active).

**Q.** Which Potency does the source give for `COc1ccc(C2C=C(c3ccccc3)Nc3nc(CCCO)nn32)cc1` (configuration not stated) here?
**A.** The Potency was “inactive”.

**Q.** For `O=C(NCCNC1CCC(c2ccccc2)CC1)c1cccs1` (configuration not stated), which Potency is on record?
**A.** Its Potency is “inactive”.

**Q.** With `CC(=O)N1CCC(c2c[nH]c3ccccc23)CC1` as the molecule, how does the Potency read?
**A.** The Potency was “inactive”.

**Q.** Which Potency does the source give for `CCOc1ccc(C(C)NC(=O)c2cccs2)cc1OCC` (configuration not stated) here?
**A.** Its Potency is “inactive”.

**Q.** With `CCOc1cc(NC(=O)c2cccs2)c(OCC)cc1NC(=O)c1ccccn1` as the molecule, how does the Potency read?
**A.** Its Potency is “inactive”.

**Q.** With `COc1ccc(CNC(=O)C[S+]([O-])Cc2nc(-c3ccc(C)cc3)oc2C)cc1` (configuration not stated) as the molecule, how does the Potency read?
**A.** Its Potency is “inactive”.

**Q.** For `N#CCC(=O)N/N=C/c1cc(-c2ccccc2)n(-c2ccc(Cl)cc2)c1-c1ccccc1`, which Potency is on record?
**A.** The Potency was “inactive”.

**Q.** For `CCN(CC)S(=O)(=O)c1cc(NC(=O)C2CC(=O)N(Cc3ccccc3)C2)ccc1Cl` (configuration not stated), which Potency is on record?
**A.** Its Potency is “inactive”.

**Q.** How did the Potency turn out when `COc1ccc2c(-c3ccc(OCCN4CCCCC4)cc3)c(-c3ccccc3OC)sc2c1` was run?
**A.** The Potency was 39.8 µM (active).

**Q.** `O=C(N/N=C/c1cc(Cl)cc([N+](=O)[O-])c1O)c1ccccc1NS(=O)(=O)c1cccs1` was tested. Which Potency did it give?
**A.** The Potency was “inactive”.

**Q.** Which Potency does the source give for `C[N+](C)(C)CCC(=O)N1C/C(=C/c2ccccc2)C(=O)/C(=C\c2ccccc2)C1` here?
**A.** Its Potency is 8.44 µM (active).

**Q.** For `CCOC(=O)c1cc2c(=O)n3ccccc3nc2n(Cc2ccco2)/c1=N/C(=O)c1ccc(OC)cc1`, which Potency is on record?
**A.** Its Potency is “inactive”.

**Q.** How did the Potency turn out when `Cc1ccc(C2CC(=O)Nc3cc4c(cc32)OCCO4)cc1` (configuration not stated) was run?
**A.** Its Potency is “inactive”.

**Q.** With `CCc1cccc(CC)c1NC(=O)/C(C#N)=C/c1ccccc1C(F)(F)F` as the molecule, how does the Potency read?
**A.** The Potency was 39.8 µM (active).

**Q.** With `COc1ccc(C(=O)NCCOc2ccccc2Cl)c(OC)c1OC` as the molecule, how does the Potency read?
**A.** The Potency was “inactive”.

**Q.** With `CC(=O)c1cc2ccc(O)cc2oc1=O` as the molecule, how does the Potency read?
**A.** The Potency was “inactive”.

**Q.** With `O=C(NCc1cccs1)c1cc(C2CC2)on1` as the molecule, how does the Potency read?
**A.** The Potency was “inactive”.

**Q.** Which Potency does the source give for `CNc1nc(NCC2CCCCC2)c2sccc2n1` here?
**A.** The Potency was 12.6 µM (active).

**Q.** How did the Potency turn out when `CC(=O)Nc1ccc(NC(=O)C(C)OC(=O)/C=C/c2cccs2)cc1` (configuration not stated) was run?
**A.** Its Potency is “inactive”.

**Q.** `Nc1[nH]cnc2c(C3OC(CO)C(O)C3O)cnc1-2` (configuration not stated) was tested. Which Potency did it give?
**A.** Its Potency is 0.299 µM (active).

**Q.** Which Potency does the source give for `CC1CN(Cc2cc(=O)oc3cc(O)ccc23)CC(C)O1` (configuration not stated) here?
**A.** The Potency was “inactive”.

**Q.** For `O=C(NCC(=O)N1CCC2(CC1)NCCc1[nH]cnc12)c1cccc(Cl)c1`, which Potency is on record?
**A.** The Potency was “inactive”.

**Q.** For `CC1(C(=O)OCC(=O)Nc2cc(S(=O)(=O)N3CCOCC3)ccc2Cl)CC1(Cl)Cl` (configuration not stated), which Potency is on record?
**A.** The Potency was “inactive”.

**Q.** `CCCCc1c(-c2ccc(F)cc2F)ncn1CCc1ccccc1OC` was tested. Which Potency did it give?
**A.** Its Potency is 35.5 µM (active).

**Q.** For `COc1ccc(-c2sc(C(=O)c3ccc(Cl)cc3Cl)cc2CC(=O)O)cc1`, which Potency is on record?
**A.** The Potency was “inactive”.

**Q.** How did the Potency turn out when `CN(Cc1ccccc1)S(=O)(=O)c1ccc(N2CCOCC2)nc1` was run?
**A.** The Potency was “inactive”.

**Q.** How did the Potency turn out when `COC(=O)[C@@]1(Cc2ccc(F)cc2)[C@H]2c3cc(C(=O)N4CCCC4)n(Cc4ccccc4)c3C[C@H]2CN1C(=O)c1ccccc1` was run?
**A.** Its Potency is 25.1 µM (active).
